Hsp70 act: Hsp70 transcriptional activation, primary screen; HeLa Hsp70 promoter luciferase reporter, luminescence; scaled: vehicle 0, proteasome-inhibitor control 100%; activation, % at 10 µM; 200,000 compounds, 0.04% hits;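 active = activation above the mean across all tested compounds plus 3 SD, cutoff set per campaign, cut at about 5.5% in these data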;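 note: 100% = MG132 at 30 µM as the positive control and 0% = DMSO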
SMARCA2 act: activators of SMARCA2 function; MG213 cells, MMTV-luciferase reporter, dexamethasone, overnight; activation, % at 9.1 µM; 370,000 compounds, 1% hits; AID 652017; in the data active = activation above about 7.8%;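 note: 0% = vehicle wells and 100% = reference activator wells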
GalR3 antagonist: human GalR3 antagonism; O60755; HEK293 GalR3-CNG cAMP membrane potential fluorescence; galR3 body fused to GalR1 C-terminus; inhibition, % at 3 µM; 360,000 compounds, 0.44% hits; AID 651719;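 active = inhibition above the screen-wide average plus 3 SD, cut at about 13% in these data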;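 note: forskolin and galanin both at EC90 stimulate the cells; cAMP rise reported by CNG channel membrane potential dye signal; 0% = forskolin plus galanin with DMSO and 100% = forskolin alone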
Target sequence (O60755 1-299 limits assumed): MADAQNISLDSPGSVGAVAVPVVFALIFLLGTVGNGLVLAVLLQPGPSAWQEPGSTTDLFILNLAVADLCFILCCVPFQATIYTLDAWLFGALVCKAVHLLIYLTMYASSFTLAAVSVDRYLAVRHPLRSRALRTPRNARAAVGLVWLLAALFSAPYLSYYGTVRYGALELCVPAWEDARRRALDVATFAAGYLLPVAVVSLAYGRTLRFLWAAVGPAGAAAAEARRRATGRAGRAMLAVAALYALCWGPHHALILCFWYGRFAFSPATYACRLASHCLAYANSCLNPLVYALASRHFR
HIF act: HIF pathway transcriptional activation. activation, % at 7.5 µM (by protocol). U2OS HRE-luciferase reporter, luminescence; normalized: DMSO 0%, desferrioxamine 100%. AID 1910. 300,000 compounds, 0.32% hits;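 active = mean activation of at least 10% of the iron chelator positive control signal, with at least half of replicates also reaching 10%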
GAA850 FXN act: frataxin GAA850 promoter activation; 360,000 compounds, 0.56% hits; HEK293 lucGAA850 FXN promoter luciferase reporter, 24 h; percent of 10 µM SAHA response; activation, % at 6 µM;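 active = activation above the average of all compounds screened plus 3 SD, cutoff fixed separately per campaign, cut at about 7.5% in these data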;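 note: 0% = DMSO wells and 100% = 10 µM SAHA wells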
GalR3 antag conf: confirmation of human galanin receptor 3 antagonists. inhibition, % at 3 µM. HEK293 GalR3 CNG cAMP biosensor, membrane potential fluorescence; galR3 fused to GalR1 carboxy tail; challenged with forskolin and galanin at EC90. 1,600 compounds, 59% hits. shares compounds with GalR3 antagonist;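 active = inhibition above the primary screen's cutoff, the mean inhibition of all screened compounds plus 3 SD, cut at about 13% in these data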;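 note: 0% = forskolin plus galanin and 100% = forskolin alone with DMSO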
CNG parental: parental cell agonism counter-screen for GalR3 antagonists; shares compounds with GalR3 antagonist; HEK293-CNG parental cells, cAMP membrane potential fluorescence; normalised: DMSO wells 0%, forskolin wells 100%; activation, % at 3 µM; 1,600 compounds, 10% hits; AID 652268; in the data active = activation above about 1.3%
Numbers without * were called inactive; u = inconclusive; x = no result shown. A selection: hits, their analogues and other compounds. The true share with any hit is near 2.2%.

SMILES	Hsp70 act	SMARCA2 act	GalR3 antagonist	HIF act	GAA850 FXN act	GalR3 antag conf	CNG parental
Cn1cc(CNCc2ccc(OC(F)(F)F)cc2)c(-c2ccc3c(c2)OCCO3)n1	0	-7	35*	1	-1	92*	1.7*
CN1/C(=C\C(=O)c2cccnc2)C(C)(C)c2ccccc21	0	1	-5	0	3	x	x
Cc1oc2c(C)c3oc(=O)c(CCC(=O)N4C[C@H]5C[C@@H](C4)c4cccc(=O)n4C5)c(C)c3cc2c1C	x	3	15*	-1	1	7	0
COc1ccc2c(c1)CCCN2C(=O)C1CCCN(S(=O)(=O)c2ccc(Cl)s2)C1 (stereo not given)	x	-7	x	x	x	x	x
O=C(NC1CCCC1)[C@@H]1CCCN1C(=O)[C@@H](NC(=O)N1CCOCC1)C1CCCCC1	x	-2	-7	x	x	x	x
CC(=O)Oc1ccc2c(c1)OC(c1ccccc1)CC21CC(C)(C)NC(=S)N1 (stereo not given)	0	-1	x	0	-9	2	0
O=C(N/N=C/c1cc(Cl)ccc1O)C(=O)Nc1ccccc1OC(F)(F)C(F)F	1	-4	22*	x	-5	66*	-1
CCS(=O)(=O)N1Cc2ccccc2CC1C(=O)Nc1nc2c(C)cccc2s1 (stereo not given)	0	-3	-13	0	4	x	x
O=C1Nc2cnc(Cl)nc2Nc2ccc(Cl)cc21	x	-2	4	x	x	x	x
NS(=O)(=O)c1ccc(CNC(=O)c2csc3c2CCCC3)cc1	0	-2	27*	u	3	13*	0
COc1ccc(N(C(=O)c2snc(C(N)=O)c2N)C(C(=O)NC2CCCC2)c2ccco2)cc1 (stereo not given)	x	-3	18*	0	0	0	0
CC(C)(C)S(=O)(=O)N1C[C@@H]2CC(=O)C(CCO)=C2[C@H]1CCO	x	-3	-7	x	x	x	x
COc1ccc(C(C(=O)Nc2ccc(F)cc2)N2CCN(c3ccncc3)CC2)cc1 (stereo not given)	x	-1	-6	x	x	x	x
CCc1ccc(OC)c(S(=O)(=O)Nc2ccc(Cc3ccncc3)cc2)c1	x	-6	46*	0	0	8	0
O=C(CSc1nnc(-c2cccnc2)s1)Nc1ccnc2ccccc12	0	-6	90*	0	-5	119*	0
O=C(NC1CC1c1ccccc1)N1CCC(c2nc3ccc(Cl)cc3[nH]2)CC1 (stereo not given)	x	-5	x	x	x	x	x
Clc1ccc(COc2cccc(CNCc3ccncc3)c2)cc1	0	-7	32*	0	0	93*	1
COC(=O)CCC(=O)N1C2=NC3=C(C(=O)N(Cc4ccc5c(c4)OCO5)C3=O)C3N(C)c4ccccc4[C@]23C[C@H]1CO (stereo not given in full)	x	-1	x	x	x	x	x
O=C(Nc1nc(-c2ccc(Cl)cc2Cl)cs1)c1ccc(OCC2CCCO2)cc1 (stereo not given)	0	-4	92*	0	-2	109*	-1
O=C(NCc1cccs1)C1CCN(S(=O)(=O)c2ccc([N+](=O)[O-])cc2)CC1	x	-4	x	x	x	x	x
CCn1nc(CC(=O)Nc2ccc(-n3cnnn3)c(C)c2)c2ccccc2c1=O	1	1	-2	-37	1	x	x
O=C(c1c(F)cccc1F)N1CCC(Oc2cccnc2)CC1	x	-1	x	x	x	x	x
C=CCc1cccc(CNc2cnc3ccccc3c2)c1O	x	-4	60*	5	1	90*	-1
CCN(CC)CCCNC(=O)c1cc2cc(Cl)ccc2nc1N	x	2	-4	x	x	x	x
COC(=O)[C@H](CC(C)C)N1Cc2nnn(Cc3ccc(C)cc3)c2-c2cc(F)ccc2S1(=O)=O	x	-1	x	x	x	x	x
SMILES	Hsp70 act	SMARCA2 act	GalR3 antagonist	HIF act	GAA850 FXN act	GalR3 antag conf	CNG parental
CCS(=O)(=O)c1ccc(N=Nc2ccc(O)c3ncccc23)c(OC)c1	0	-1	-6	4	0	x	x
Fc1ccc(NC(=S)NNc2ncc(C(F)(F)F)cc2Cl)c(F)c1	0	-8	92*	0	-12	97*	0
Cn1c(=O)c2c(nc(NCCCN3CCOCC3)n2Cc2ccc(Cl)cc2)n(C)c1=O	0	-4	14*	1	4	15*	0
COc1ccc(OC)c(CCNC(=O)Cn2nc(C)c3c(C)n(-c4ccc(C)cc4)nc3c2=O)c1	x	-5	33*	0	-6	98*	0
Cc1ccc(-n2c(SCC(=O)Nc3ccc4c(c3)OCCO4)nnc2-c2ccccn2)cc1	x	-4	x	x	x	x	x
O=C(NCc1ccccc1)c1cc[n+](CC(=O)c2cccs2)cc1	x	-1	13*	0	3	-1	0
O=C(CCc1ccccc1)N[C@H]1[C@@H](OC(=O)C2CC2)CCC[C@@]12C(=O)N(Cc1ccccc1)c1ccccc12	x	-3	x	x	x	x	x
COC(=O)c1sc(N2C(=O)C(O)=C(C(=O)c3ccc(C)o3)C2c2ccc(OC)c(OC)c2)nc1C (stereo not given)	x	-1	36*	1	4	7	0
CCn1nc(CC(=O)Nc2ccc(-n3cnnn3)c(OC)c2)c2ccccc2c1=O	0	-3	17*	0	1	17*	0
CCCCN1CCS(=O)(=O)N(Cc2cn(Cc3ccc(C)cc3)nn2)C(C(=O)OC)C1 (stereo not given)	x	2	x	x	x	x	x
CCN1/C(=C/C=C/c2sc3ccccc3[n+]2CC)Sc2ccccc21	x	x	x	-1	-7	x	x
COc1ccc(OC)c2[nH]c(=O)c(CCNC(=O)COc3ccccc3)cc12	-1	1	22*	0	2	20*	0
CCCCN(C)CCn1c(=S)[nH]c2ncccc2c1=O	0	1	40*	0	-1	4	0
O=C(NCCc1ccc(Cl)cc1)c1ccc2c(c1)ncn2C1CCCCC1	x	-7	x	x	x	x	x
Oc1c(Br)cc(Br)cc1C=NCc1ccccc1	0	0	x	-1	0	2	1
Cc1cc(O)cc(=O)n1-c1cccc([N+](=O)[O-])c1	x	-2	-7	x	x	x	x
Cc1[nH]c2ccccc2c1CC(=O)Nc1ccc(Nc2cccnc2)c(-c2ccc(C(C)(C)C)cc2)c1	x	-5	-6	x	x	x	x
CCN(CC(=O)NCCCN1CCOCC1)S(=O)(=O)c1ccc(F)cc1	x	0	19*	-1	0	3	0
CCOCCCNC(=O)C1CCC(CNS(=O)(=O)c2ccc(OC)cc2)CC1 (stereo not given)	0	-4	14*	0	0	42*	1.9*
O=C(NC1CC1)c1sc2ccccc2c1Cl	x	3	-4	1	2	x	x
COc1ccc(S(=O)(=O)NCc2ccccn2)cc1	0	0	15*	1	-1	20*	0
